According to PubChem BioAssay AID2205 (University of Pittsburgh Molecular Library Screening Center, 2009):
The whole screen tested about 200,000 compounds, of which about 1,600 (0.8%) were called active.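 The calls were made as follows: active = plate Z-score above 3 for both tubulin-high and condensed-nucleus cell shares, with cell loss under 80%, at 10 µM; inactive = the rest, inconclusive results apart.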 Only a selection was taken, and actives are over-represented in it overall.

Test: microtubule stabilizers in HeLa cells, primary screen, imaging, high-content imaging (AID 2205);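 as to % tubulin-high responders: anti alpha tubulin signal scored within the nucleus-defined area of each cell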;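 as to toxicity: 0% = mean cell density of plate MIN control wells and 100% = no cells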
Conditions: HeLa tubulin immunostaining HCS, 24 h, at 10 µM; % Hoechst-high responders: measured here: nuclear condensation Hoechst responders, stronger effect = higher value; % tubulin-high responders: stronger effect = higher value; toxicity: measured here: cytotoxicity by cell density

Compound	% Hoechst-high responders [%]	% tubulin-high responders	toxicity [%]
CN1CCN(C(=O)COc2ccc(C(C)(C)C)cc2Br)CC1	1.35	1.46% (inactive)	9.25
Cc1ccc(-c2cc(C(=O)N3CCC4(CC3)OCCO4)no2)cc1	2.17	2.98% (inactive)	5.89
Cc1cc(C)cc(NC(=S)NC2CC3CCCC(C2)N3Cc2cccs2)c1 (stereo not given)	1.98	3.91% (inactive)	8.8
Cc1cccc(-n2c(C)nc3cc(C(=O)N4CCC5(CC4)OCCO5)ccc32)c1	32.4	48.1% (active)	34.2
COc1cc(-n2c(=S)[nH]c3ccc(C)cc3c2=O)c(Cl)cc1Cl	23.7	12.4% (active)	29
C[N+]12CN3CN(CN(C3)C1)C2	0.953	7.11% (inactive)	4.73
O=C(c1cc(-c2ccncc2)nc2ccccc12)N1CCC2(CC1)OCCO2	1.52	3.12% (inactive)	6.16
O=C(O)CCn1cc(C=C2C(=O)NC(=S)NC2=O)c(-c2cccc(Br)c2)n1	1.76	1.65% (inactive)	3.44
Cc1cccc2c(CCN)c[nH]c12	2.2	2.61% (inactive)	4.06
CC(Cc1cccs1)NCc1ccc(Cl)cc1 (stereo not given)	2.36	3.24% (inactive)	0.83
